# Tests used:
# Assay in all cases: DAPPL (digital affinity profiling via proximity ligation, sequencing); 10 mM Tris-HCl pH 7.5, 50 mM NaCl, 1 mM DTT, 4% glycerol, room temperature, 30 min; GST-TFs on glutathione beads, 16-mer random dsDNA library, 0.1% formaldehyde crosslink after washing; high values mean tight binding
# FLI1 = target: T1, FLI1 (Homo sapiens, UniProt Q01543 1-452); details: protein: recombinant; tags: N-terminal GST; dsDNA, one strand shown
# T1 sequence: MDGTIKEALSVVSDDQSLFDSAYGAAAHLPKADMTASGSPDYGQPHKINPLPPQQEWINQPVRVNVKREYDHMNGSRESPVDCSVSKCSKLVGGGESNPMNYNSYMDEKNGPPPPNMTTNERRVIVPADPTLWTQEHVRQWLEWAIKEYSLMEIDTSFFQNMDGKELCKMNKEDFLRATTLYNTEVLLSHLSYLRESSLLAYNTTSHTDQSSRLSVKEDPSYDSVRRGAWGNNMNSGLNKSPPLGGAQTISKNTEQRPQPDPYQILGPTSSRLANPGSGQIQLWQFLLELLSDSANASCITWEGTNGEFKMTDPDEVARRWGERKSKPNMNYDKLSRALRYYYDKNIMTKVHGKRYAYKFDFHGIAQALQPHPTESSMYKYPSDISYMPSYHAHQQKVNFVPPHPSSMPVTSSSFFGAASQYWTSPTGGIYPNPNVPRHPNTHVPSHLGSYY
# Procedure, shortened: (§1)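 Binding signal is given per hexamer as its read frequency for a factor divided by its frequency in the tag-only sample. GST-fused human transcription factors were expressed in yeast, captured on glutathione beads, barcoded with DNA and pooled with that sample, then incubated with 200 nmole of a 16-mer random double-stranded DNA library in Tris/NaCl/DTT/glycerol buffer for 30 min at room temperature. The pools were then washed, crosslinked, proximity-ligated, amplified by PCR and sequenced on an Illumina NextSeq500.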
# ELK1 = target: T2, ELK1 (Homo sapiens, UniProt P19419 1-428); details: protein: recombinant; tags: N-terminal GST; dsDNA, one strand shown
# T2 sequence: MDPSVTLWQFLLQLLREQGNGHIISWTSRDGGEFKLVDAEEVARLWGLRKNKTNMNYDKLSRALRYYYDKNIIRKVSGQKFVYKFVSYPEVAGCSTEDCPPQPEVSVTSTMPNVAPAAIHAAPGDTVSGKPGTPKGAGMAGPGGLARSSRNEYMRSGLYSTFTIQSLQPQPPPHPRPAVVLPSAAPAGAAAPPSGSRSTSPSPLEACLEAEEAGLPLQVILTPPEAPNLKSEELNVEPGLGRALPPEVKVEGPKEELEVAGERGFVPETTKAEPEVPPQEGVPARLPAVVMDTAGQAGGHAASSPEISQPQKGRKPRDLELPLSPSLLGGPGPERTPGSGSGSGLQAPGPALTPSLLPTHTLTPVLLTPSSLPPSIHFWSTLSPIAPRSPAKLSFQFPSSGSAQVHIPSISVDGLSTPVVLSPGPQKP
# Procedure, shortened: as §1
# GABPA = target: T3, GABPA (Homo sapiens, UniProt Q06546 1-454); details: protein: recombinant; tags: N-terminal GST; dsDNA, one strand shown
# T3 sequence: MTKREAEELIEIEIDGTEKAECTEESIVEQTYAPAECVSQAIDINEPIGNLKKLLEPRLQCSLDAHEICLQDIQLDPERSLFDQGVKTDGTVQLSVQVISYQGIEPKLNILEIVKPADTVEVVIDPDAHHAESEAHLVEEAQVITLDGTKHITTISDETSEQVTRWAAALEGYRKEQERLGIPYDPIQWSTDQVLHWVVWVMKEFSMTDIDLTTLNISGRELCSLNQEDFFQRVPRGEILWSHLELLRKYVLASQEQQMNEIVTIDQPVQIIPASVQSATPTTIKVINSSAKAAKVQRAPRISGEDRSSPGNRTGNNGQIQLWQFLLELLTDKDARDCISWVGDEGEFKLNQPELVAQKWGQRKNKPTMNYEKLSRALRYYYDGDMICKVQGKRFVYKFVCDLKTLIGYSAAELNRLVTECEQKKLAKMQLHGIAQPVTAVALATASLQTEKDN
# Procedure, shortened: as §1
# ERG = target: T4, ERG (Homo sapiens, UniProt P11308 1-479); details: protein: recombinant; tags: N-terminal GST; dsDNA, one strand shown
# T4 sequence: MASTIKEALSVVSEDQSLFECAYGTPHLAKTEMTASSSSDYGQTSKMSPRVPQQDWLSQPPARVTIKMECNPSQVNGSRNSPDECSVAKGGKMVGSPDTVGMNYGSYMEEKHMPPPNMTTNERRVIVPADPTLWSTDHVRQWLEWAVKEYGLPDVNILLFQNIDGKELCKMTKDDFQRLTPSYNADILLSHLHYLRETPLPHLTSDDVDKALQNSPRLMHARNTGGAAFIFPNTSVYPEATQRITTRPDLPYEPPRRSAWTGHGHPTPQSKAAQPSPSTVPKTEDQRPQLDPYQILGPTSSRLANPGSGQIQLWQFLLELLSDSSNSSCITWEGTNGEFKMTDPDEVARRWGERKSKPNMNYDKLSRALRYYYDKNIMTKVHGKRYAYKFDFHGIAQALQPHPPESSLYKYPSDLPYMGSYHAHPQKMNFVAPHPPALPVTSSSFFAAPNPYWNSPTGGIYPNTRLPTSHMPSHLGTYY
# Procedure, shortened: as §1
# ELF1 = ELF1 (Homo sapiens, UniProt P32519 1-619); details: protein: recombinant; tags: N-terminal GST; dsDNA, one strand shown
# Procedure, shortened: as §1
# EHF = target: T5, EHF (Homo sapiens, UniProt Q9NZC4 1-300); details: protein: recombinant; tags: N-terminal GST; dsDNA, one strand shown
# T5 sequence: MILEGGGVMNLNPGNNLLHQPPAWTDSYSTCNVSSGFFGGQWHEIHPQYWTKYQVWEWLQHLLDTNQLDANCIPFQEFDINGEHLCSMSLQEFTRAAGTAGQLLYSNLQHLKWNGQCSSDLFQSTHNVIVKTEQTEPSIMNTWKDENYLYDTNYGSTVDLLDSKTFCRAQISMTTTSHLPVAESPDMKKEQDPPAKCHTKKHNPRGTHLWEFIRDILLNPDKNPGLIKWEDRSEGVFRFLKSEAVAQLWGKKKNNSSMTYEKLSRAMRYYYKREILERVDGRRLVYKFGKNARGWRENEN
# Procedure, shortened: as §1
# SPI1 = SPI1 (Homo sapiens, UniProt P17947 1-270); details: protein: recombinant; tags: N-terminal GST; dsDNA, one strand shown
# Procedure, shortened: as §1
# SPIB = SPIB (Homo sapiens, UniProt Q01892 1-262); details: protein: recombinant; tags: N-terminal GST; dsDNA, one strand shown
# Procedure, shortened: as §1
# ELK3 = target: T6, ELK3 (Homo sapiens, UniProt P41970 1-407); details: protein: recombinant; tags: N-terminal GST; dsDNA, one strand shown
# T6 sequence: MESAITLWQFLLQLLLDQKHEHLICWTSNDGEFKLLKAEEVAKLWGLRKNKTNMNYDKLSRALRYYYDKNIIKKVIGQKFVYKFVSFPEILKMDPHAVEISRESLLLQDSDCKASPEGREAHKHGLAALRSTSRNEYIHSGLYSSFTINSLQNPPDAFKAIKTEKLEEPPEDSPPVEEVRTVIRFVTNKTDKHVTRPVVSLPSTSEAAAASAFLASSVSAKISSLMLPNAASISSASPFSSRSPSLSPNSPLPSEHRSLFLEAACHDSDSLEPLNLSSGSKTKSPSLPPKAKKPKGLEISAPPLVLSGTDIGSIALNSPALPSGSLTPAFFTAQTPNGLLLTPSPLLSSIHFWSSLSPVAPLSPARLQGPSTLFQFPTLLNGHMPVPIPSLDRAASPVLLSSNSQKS
# Procedure, shortened: as §1
# FEV = target: T7, FEV (Homo sapiens, UniProt Q99581 1-238); details: protein: recombinant; tags: N-terminal GST; dsDNA, one strand shown
# T7 sequence: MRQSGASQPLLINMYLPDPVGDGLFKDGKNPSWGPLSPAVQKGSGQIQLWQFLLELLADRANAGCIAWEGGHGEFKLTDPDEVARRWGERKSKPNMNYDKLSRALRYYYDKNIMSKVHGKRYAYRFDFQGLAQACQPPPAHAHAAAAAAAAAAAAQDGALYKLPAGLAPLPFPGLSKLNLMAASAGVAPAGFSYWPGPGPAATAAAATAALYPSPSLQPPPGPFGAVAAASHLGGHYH
# Procedure, shortened: as §1
# ETV5 = ETV5 (Homo sapiens, UniProt P41161 1-510); details: protein: recombinant; tags: N-terminal GST; dsDNA, one strand shown
# Procedure, shortened: as §1
# HSF1 = HSF1 (Homo sapiens, UniProt Q00613 1-529); details: protein: recombinant; tags: N-terminal GST; chain copies: 3; dsDNA, one strand shown
# Procedure, shortened: as §1
# SPIC = target: T8, SPIC (Homo sapiens, UniProt Q8N5J4 1-248); details: protein: recombinant; tags: N-terminal GST; dsDNA, one strand shown
# T8 sequence: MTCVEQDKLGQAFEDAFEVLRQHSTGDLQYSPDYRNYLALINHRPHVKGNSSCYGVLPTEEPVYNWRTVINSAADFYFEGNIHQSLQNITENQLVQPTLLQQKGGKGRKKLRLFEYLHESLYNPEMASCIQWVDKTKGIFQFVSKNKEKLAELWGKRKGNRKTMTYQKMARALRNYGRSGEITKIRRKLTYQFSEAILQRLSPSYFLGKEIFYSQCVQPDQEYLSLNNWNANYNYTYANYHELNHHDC
# Procedure, shortened: as §1
# ELF4 = ELF4 (Homo sapiens, UniProt Q99607 1-663); details: protein: recombinant; tags: N-terminal GST; dsDNA, one strand shown
# Procedure, shortened: as §1
# ELK4 = target: T9, ELK4 (Homo sapiens, UniProt P28324-2 1-405); details: protein: recombinant; tags: N-terminal GST; dsDNA, one strand shown
# T9 sequence: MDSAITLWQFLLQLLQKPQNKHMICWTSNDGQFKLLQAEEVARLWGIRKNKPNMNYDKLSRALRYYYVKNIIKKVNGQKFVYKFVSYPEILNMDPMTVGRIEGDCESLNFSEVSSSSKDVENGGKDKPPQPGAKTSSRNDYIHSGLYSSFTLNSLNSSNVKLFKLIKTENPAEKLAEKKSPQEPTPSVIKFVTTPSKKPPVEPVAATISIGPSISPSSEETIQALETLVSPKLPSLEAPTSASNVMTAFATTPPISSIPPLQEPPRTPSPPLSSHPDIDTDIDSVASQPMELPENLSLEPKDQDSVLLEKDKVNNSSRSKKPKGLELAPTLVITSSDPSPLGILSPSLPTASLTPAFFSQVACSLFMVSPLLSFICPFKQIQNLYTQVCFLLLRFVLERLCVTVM
# Procedure, shortened: as §1
# ETV2 = target: T10, ETV2 (Homo sapiens, UniProt O00321 1-342); details: protein: recombinant; tags: N-terminal GST; dsDNA, one strand shown
# T10 sequence: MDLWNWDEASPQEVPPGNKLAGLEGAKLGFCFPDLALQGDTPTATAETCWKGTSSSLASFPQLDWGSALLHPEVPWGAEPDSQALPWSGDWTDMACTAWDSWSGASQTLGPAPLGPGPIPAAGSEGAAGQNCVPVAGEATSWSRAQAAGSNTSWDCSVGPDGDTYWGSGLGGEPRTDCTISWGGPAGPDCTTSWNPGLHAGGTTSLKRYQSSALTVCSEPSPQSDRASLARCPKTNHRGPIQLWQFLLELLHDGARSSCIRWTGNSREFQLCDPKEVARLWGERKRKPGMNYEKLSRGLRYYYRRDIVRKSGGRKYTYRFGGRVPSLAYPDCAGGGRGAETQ
# Procedure, shortened: as §1
# ELF3 = target: T11, ELF3 (Homo sapiens, UniProt P78545 1-371); details: protein: recombinant; tags: N-terminal GST; dsDNA, one strand shown
# T11 sequence: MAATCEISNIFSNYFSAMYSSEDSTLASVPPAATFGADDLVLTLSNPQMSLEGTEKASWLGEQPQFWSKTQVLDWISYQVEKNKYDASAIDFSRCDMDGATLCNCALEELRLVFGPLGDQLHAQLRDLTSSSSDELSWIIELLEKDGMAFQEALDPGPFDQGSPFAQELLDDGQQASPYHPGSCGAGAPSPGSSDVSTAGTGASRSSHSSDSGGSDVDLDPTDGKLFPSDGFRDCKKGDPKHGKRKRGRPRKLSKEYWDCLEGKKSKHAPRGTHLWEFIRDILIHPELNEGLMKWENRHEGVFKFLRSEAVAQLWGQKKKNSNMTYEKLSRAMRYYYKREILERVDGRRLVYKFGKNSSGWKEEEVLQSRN
# Procedure, shortened: as §1
# CRX = CRX (Homo sapiens, UniProt O43186 1-299); details: protein: recombinant; tags: N-terminal GST; dsDNA, one strand shown
# Procedure, shortened: as §1
# ETV1 = ETV1 (Homo sapiens, UniProt P50549 1-477); details: protein: recombinant; tags: N-terminal GST; dsDNA, one strand shown
# Procedure, shortened: as §1
# Chain of CRX (O43186 whole entry): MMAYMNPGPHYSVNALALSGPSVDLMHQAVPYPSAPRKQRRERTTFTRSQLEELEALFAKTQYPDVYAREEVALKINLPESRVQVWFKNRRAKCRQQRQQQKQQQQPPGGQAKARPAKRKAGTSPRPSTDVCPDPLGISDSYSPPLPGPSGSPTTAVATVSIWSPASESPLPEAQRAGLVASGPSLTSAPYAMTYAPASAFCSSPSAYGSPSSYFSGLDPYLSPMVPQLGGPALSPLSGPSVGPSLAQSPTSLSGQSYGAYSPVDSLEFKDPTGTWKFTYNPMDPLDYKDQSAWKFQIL
# Chain of SPIB (Q01892 whole entry): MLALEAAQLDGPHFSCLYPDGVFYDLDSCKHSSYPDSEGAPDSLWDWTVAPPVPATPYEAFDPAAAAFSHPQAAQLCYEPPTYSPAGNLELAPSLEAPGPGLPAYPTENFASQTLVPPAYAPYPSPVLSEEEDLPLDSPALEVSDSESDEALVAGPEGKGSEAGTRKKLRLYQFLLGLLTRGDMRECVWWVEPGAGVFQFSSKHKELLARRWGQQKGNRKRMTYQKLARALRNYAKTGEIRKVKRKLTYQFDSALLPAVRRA
# Chain of ELF4 (Q99607 whole entry): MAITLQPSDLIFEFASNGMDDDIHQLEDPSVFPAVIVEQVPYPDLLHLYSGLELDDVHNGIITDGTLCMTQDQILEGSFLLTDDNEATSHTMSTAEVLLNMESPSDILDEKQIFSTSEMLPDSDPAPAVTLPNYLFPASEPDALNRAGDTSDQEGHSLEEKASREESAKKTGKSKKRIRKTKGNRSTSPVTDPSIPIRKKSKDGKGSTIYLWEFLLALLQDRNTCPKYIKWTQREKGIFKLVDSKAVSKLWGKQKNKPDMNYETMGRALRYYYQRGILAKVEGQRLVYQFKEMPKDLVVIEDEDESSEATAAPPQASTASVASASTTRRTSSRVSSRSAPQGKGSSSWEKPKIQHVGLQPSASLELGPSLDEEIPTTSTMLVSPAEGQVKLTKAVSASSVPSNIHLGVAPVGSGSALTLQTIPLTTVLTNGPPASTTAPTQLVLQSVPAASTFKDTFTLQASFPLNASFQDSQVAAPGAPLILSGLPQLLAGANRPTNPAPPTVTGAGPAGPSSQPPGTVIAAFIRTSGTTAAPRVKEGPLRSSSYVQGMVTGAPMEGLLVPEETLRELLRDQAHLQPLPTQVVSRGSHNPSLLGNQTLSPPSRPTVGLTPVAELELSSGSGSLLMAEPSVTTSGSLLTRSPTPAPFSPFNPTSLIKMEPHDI
# Chain of HSF1 (Q00613 whole entry): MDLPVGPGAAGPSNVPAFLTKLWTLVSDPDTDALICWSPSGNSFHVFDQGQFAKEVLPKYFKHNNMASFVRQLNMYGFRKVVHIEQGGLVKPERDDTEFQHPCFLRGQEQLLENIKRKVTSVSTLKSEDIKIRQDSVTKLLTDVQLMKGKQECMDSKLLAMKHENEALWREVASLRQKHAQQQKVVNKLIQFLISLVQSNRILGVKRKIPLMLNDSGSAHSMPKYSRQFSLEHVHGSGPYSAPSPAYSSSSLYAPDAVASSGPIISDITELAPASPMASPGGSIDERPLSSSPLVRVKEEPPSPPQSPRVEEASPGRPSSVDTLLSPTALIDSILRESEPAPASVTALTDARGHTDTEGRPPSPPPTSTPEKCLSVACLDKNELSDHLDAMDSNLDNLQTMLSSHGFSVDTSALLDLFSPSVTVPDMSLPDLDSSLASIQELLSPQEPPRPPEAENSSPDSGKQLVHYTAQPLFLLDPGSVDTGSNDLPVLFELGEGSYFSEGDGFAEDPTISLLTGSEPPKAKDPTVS
# Chain of ETV1 (P50549 whole entry): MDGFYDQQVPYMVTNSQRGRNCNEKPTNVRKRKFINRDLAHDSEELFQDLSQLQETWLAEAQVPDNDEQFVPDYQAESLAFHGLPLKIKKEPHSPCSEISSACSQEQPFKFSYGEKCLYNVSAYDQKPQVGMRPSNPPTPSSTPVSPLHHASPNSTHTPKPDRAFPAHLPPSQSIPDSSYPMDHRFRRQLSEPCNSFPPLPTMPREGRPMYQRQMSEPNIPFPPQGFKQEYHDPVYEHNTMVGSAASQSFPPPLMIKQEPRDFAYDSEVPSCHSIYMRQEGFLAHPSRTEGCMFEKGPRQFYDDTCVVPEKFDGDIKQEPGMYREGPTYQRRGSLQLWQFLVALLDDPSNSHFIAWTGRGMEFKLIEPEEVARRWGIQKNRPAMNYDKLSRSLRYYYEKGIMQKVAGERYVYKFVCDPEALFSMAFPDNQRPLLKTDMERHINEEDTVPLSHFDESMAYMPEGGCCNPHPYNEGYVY
# Chain of ELF1 (P32519 whole entry): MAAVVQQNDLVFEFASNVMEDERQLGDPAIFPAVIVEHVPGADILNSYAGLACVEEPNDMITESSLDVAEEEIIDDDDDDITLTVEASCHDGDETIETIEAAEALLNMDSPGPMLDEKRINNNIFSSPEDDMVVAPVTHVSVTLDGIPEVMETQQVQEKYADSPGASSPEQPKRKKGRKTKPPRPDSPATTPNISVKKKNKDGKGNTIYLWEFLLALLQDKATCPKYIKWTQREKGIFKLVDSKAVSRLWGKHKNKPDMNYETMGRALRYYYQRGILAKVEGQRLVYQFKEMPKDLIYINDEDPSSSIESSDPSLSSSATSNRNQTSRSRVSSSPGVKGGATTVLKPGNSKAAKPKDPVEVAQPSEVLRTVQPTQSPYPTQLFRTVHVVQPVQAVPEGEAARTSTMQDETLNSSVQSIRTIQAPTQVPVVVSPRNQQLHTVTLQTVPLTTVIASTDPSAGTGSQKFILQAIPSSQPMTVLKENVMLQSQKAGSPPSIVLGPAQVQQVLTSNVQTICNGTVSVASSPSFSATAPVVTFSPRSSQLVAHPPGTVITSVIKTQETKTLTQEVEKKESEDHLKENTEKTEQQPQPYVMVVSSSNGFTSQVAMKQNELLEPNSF
# Chain of ETV5 (P41161 whole entry): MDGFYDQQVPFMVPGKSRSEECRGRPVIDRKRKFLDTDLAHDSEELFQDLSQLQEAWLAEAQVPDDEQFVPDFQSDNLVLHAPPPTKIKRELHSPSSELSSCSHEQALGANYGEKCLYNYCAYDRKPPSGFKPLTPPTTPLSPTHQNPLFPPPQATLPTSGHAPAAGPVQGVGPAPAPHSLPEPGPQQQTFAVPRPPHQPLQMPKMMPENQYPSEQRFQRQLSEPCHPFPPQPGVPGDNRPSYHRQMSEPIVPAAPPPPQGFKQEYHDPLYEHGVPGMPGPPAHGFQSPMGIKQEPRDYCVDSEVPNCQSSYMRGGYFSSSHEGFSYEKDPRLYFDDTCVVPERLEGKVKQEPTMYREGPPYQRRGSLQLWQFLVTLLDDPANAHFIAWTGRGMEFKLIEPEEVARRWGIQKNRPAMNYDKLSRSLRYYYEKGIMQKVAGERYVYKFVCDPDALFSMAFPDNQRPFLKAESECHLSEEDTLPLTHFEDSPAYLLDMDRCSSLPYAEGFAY
sequence,measurement,setting,value
TAACGC,binding signal,FLI1,"1.12 fold enrichment (6-mer frequency, TF over GST control)"
same,binding signal,ELK1,"1.2 fold enrichment (6-mer frequency, TF over GST control)"
same,binding signal,GABPA,"1.21 fold enrichment (6-mer frequency, TF over GST control)"
same,binding signal,ERG,"1.17 fold enrichment (6-mer frequency, TF over GST control)"
same,binding signal,ELF1,"1.27 fold enrichment (6-mer frequency, TF over GST control)"
same,binding signal,EHF,"1.16 fold enrichment (6-mer frequency, TF over GST control)"
same,binding signal,SPI1,"1.17 fold enrichment (6-mer frequency, TF over GST control)"
same,binding signal,SPIB,"1.13 fold enrichment (6-mer frequency, TF over GST control)"
same,binding signal,ELK3,"1.23 fold enrichment (6-mer frequency, TF over GST control)"
same,binding signal,FEV,"1.19 fold enrichment (6-mer frequency, TF over GST control)"
same,binding signal,ETV5,"1.22 fold enrichment (6-mer frequency, TF over GST control)"
same,binding signal,HSF1,"1.28 fold enrichment (6-mer frequency, TF over GST control)"
same,binding signal,SPIC,"1.05 fold enrichment (6-mer frequency, TF over GST control)"
same,binding signal,ELF4,"1.15 fold enrichment (6-mer frequency, TF over GST control)"
same,binding signal,ELK4,"1.17 fold enrichment (6-mer frequency, TF over GST control)"
same,binding signal,ETV2,"1.13 fold enrichment (6-mer frequency, TF over GST control)"
same,binding signal,ELF3,"1.17 fold enrichment (6-mer frequency, TF over GST control)"
same,binding signal,CRX,"1.63 fold enrichment (6-mer frequency, TF over GST control)"
same,binding signal,ETV1,"1.12 fold enrichment (6-mer frequency, TF over GST control)"
